Screening results as filed in PubChem BioAssay.
Ecoli rRNA inh = inhibitors of bacterial rRNA selective over humanized ribosomes. E. coli WT GFP vs humanized-ribosome RFP mutants, fluorescence, 24 h; stronger effect = lower value; DMSO median 0, no signal -100. GFP signal change (wild-type ribosome), % (no concentration beside the values). 350,000 tested, 1.6% active;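 active means significant combined selectivity score with lowered wild-type GFP, culture density cut under 30%, mutant RFP and density less affected; inactive means any of these conditions unmet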
GSIS activator = GLuc luminescence reporter in INS-1E cells, primary screen for activators of glucose-dependent secretion of insulin | INS-1E GLuc reporter insulin secretion, 2-3 h | activation, % at 16.6 µM | 370,000 tested, 0.61% active | AID 743287;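 active means lowest replicate activation of at least 40%, so every replicate reaches that level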;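 further: 0% = median of neutral control wells and 100% = median of IBMX positive control wells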
PGC1a acetyl inh = lowers PGC1a acetylation signal in U2OS cells; AlphaScreen anti-acetyl-lysine; with virally co-expressed GCN5 acetyltransferase; inhibition, % at 15.6 µM; 350,000 tested, 0.17% active; AID 651687;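 active means every replicate shows inhibition of at least 40%; inconclusive means mean inhibition at least 40% but some replicate below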;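 further: 0% = neutral control wells and 100% = positive control wells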
ERAP1 HTS inh = blocks human ERAP1 aminopeptidase activity. AID 652197. 340,000 tested, 0.15% active. recombinant ERAP1, Leu-AMC fluorescence, 60 min. inhibition, % at 10.7 µM. Q9NZ08;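 active means mean replicate inhibition of at least 30%, or all replicates individually reaching that 30% level; inactive means mean below 30% and not every replicate reaching it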;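 further: 0% = neutral control wells and 100% = L-leucinethiol positive control wells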
CaV13 FRET inh = Disruptors of the CACNA1D IQ motif to Ca2+-dependent inactivation inhibitor domain association, primary screening, Förster resonance energy transfer in intact living … | HEK cells, CFP/YFP FRET ICDI-IQ, plate reader, 10 min; percent FRET-ratio fall versus neutral wells | inhibition, % at 12.3 µM | 340,000 tested, 0.098% active | AID 743397;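 active means mean replicate inhibition of at least 30% and at least 1% of replicates passing that level; inconclusive means only one of the two criteria is met; inactive means neither criterion is met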;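 further: 0% = median of the neutral control wells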
DENV2 CPE rescue = DENV2-induced cell death inhibition; DENV2-infected cells, cytopathic effect rescue, plate reader; CPE inhibition, % at 9.99 µM; 350,000 tested, 1.7% active; AID 651640; in the data active means CPE inhibition above about 20%, passing the limit was not always enough; inconclusive means no clear call, values can overlap the other calls; tested in BHK-21 cells;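 further: 0% = median of neutral control wells and 100% = median of positive control wells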
AID977621 = growth inhibition of wild-type GFP E. coli, dose response, H69 mutant RFP, cherry-pick. shares compounds with Ecoli rRNA inh. 1,900 tested, under 10 active. E. coli wild-type GFP strain growth, fluorescence, 24 h. activity change, negative = inhibition at 50 µM;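 active means Wild-type ribosome reporter drop at least double the humanized mutant ribosome reporter drop, growth loss under a set limit; inconclusive means no clear call, values can overlap the other calls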;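 further: wild-type GFP and H69 mutant RFP strains grown together 50/50 in each well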
AID977628 = E. coli growth inhibition, wild-type GFP versus h24 humanized RFP strain, dose response, h24 mutant RFP vs wild-type GFP, cherry-pick | 1,900 tested, under 10 active | shares compounds with Ecoli rRNA inh | activity change, negative = inhibition at 50 µM | E. coli WT GFP strain growth, fluorescence, 24 h;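 active means compound lowering the normal-ribosome reporter at least twice as much as the humanized-ribosome reporter, growth loss under a set limit; inconclusive means no clear call, values can overlap the other calls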;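 further: wild-type GFP and h24 humanized RFP strains co-cultured 1 to 1 per well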
* hit, by the source's call. A selection: hits, their analogues and other compounds. The true share with any hit is near 3.2%.

C[C@H](CO)N1C[C@H](C)[C@@H](CN(C)S(=O)(=O)c2ccccc2)Oc2c(NC(=O)Nc3ccccc3)cccc2C1=O was read as Ecoli rRNA inh -1, GSIS activator -4, PGC1a acetyl inh -13, ERAP1 HTS inh 0, CaV13 FRET inh -4 and DENV2 CPE rescue -11.
Screening CC(C)Oc1ccc(C(=O)Nc2cccc3cccnc23)cc1 returned Ecoli rRNA inh -22*, GSIS activator -7, ERAP1 HTS inh 2, CaV13 FRET inh -6, AID977621 -14 and AID977628 -1.1.
Screening COc1ccc(/C=N/Nc2nc(Nc3ccccc3)nc(N3CCCC3)n2)cc1 returned Ecoli rRNA inh 13, GSIS activator -1, PGC1a acetyl inh -2, ERAP1 HTS inh -1, CaV13 FRET inh -1 and DENV2 CPE rescue 1.
CCCCC(=O)N(Cc1ccc2c(c1)OCO2)Cc1nc2ccccc2c(=O)[nH]1 was read as Ecoli rRNA inh -23*, GSIS activator -1, ERAP1 HTS inh -1, CaV13 FRET inh -11, DENV2 CPE rescue 1 and AID977628 -3.8.
`CSc1nnnn1-c1ccc(Cl)cc1` gave Ecoli rRNA inh -32*, GSIS activator -11, PGC1a acetyl inh 7, ERAP1 HTS inh 0, CaV13 FRET inh 0, DENV2 CPE rescue 5, AID977621 -18 and AID977628 -18.
O=C(c1ccccc1)C1Oc2ccccc2C2CC(c3cccs3)=NN12 (stereo unspecified) was read as Ecoli rRNA inh -21*, GSIS activator 17, PGC1a acetyl inh -9, ERAP1 HTS inh 2, CaV13 FRET inh -9, AID977621 -0.12 and AID977628 -5.9.
O=C(CCCn1c(=S)[nH]c2ccsc2c1=O)Nc1ccc2c(c1)OCCO2 was read as Ecoli rRNA inh -21*, GSIS activator 3, ERAP1 HTS inh -2, CaV13 FRET inh 2, DENV2 CPE rescue 9 and AID977621 -11.
Screening COCCCNC(=O)c1ccc(-c2nc3ccccc3nc2-c2ccccc2)cc1 returned Ecoli rRNA inh -32*, GSIS activator -4, PGC1a acetyl inh -2, ERAP1 HTS inh 0, CaV13 FRET inh -5, DENV2 CPE rescue 20, AID977621 0.2 and AID977628 -3.1.
`C[C@H]1CCCCO[C@H](CN(C)S(C)(=O)=O)[C@@H](C)CN([C@@H](C)CO)C(=O)c2cc(NC(=O)c3ccncc3)ccc2O1` gave Ecoli rRNA inh 3, GSIS activator 6, PGC1a acetyl inh 1, ERAP1 HTS inh 1 and DENV2 CPE rescue 1.
`O=C(Nc1ccc(-c2nnc3n2CCCCC3)cc1)c1cc2ccccc2o1` gave Ecoli rRNA inh -20*, GSIS activator -19, ERAP1 HTS inh 1, CaV13 FRET inh -1, DENV2 CPE rescue 5, AID977621 -7.4 and AID977628 -3.2.
`Cc1cccc(-n2cnc3cc([N+](=O)[O-])ccc32)c1` gave Ecoli rRNA inh -16*, GSIS activator 24, ERAP1 HTS inh -3, CaV13 FRET inh -17, DENV2 CPE rescue -4, AID977621 -15 and AID977628 -15.
`O=C(C[C@@H]1CC[C@@H]2[C@H](COC[C@@H](O)CN2Cc2ccccc2F)O1)N[C@H]1CCN(Cc2ccccc2)C1` gave Ecoli rRNA inh 2, GSIS activator 10, PGC1a acetyl inh -1, ERAP1 HTS inh -1 and DENV2 CPE rescue -1.
Screening O=C(NCCc1ccccn1)c1cccc(S(=O)(=O)N2CCc3ccccc32)c1 returned Ecoli rRNA inh -18*, GSIS activator -17, PGC1a acetyl inh 2, ERAP1 HTS inh 3, CaV13 FRET inh -7, DENV2 CPE rescue 4 and AID977628 inconclusive.
For CC1(C)C(=Cc2ccccc2)C(=O)c2ccccc21 the results were Ecoli rRNA inh -51, GSIS activator 2, ERAP1 HTS inh -1, CaV13 FRET inh -5 and DENV2 CPE rescue 4.
For CC(C)(C)C1CCc2c(sc(NC(=O)CSc3ncn[nH]3)c2C#N)C1 (stereo unspecified) the results were CaV13 FRET inh -5.
COc1cc(NC(=O)CSc2nc(C)cs2)cc(OC)c1 was read as Ecoli rRNA inh -30*, GSIS activator 18, PGC1a acetyl inh -6, ERAP1 HTS inh 0, CaV13 FRET inh -7, DENV2 CPE rescue 3 and AID977621 -16.
`O=C(Nc1cccc(-c2nc3ccccc3s2)c1)c1cccs1` gave GSIS activator -11 and CaV13 FRET inh -4.
`C[C@@H]1CCCCO[C@H](CN(C)C(=O)CCCN(C)C)[C@H](C)CN([C@@H](C)CO)C(=O)c2cc(NC(=O)c3ccccc3)ccc2O1` gave Ecoli rRNA inh 0, GSIS activator 12, PGC1a acetyl inh 12, ERAP1 HTS inh 0 and DENV2 CPE rescue 10.
For Cc1ccc(Cn2c(=S)[nH]c3ccccc3c2=O)cc1 the results were Ecoli rRNA inh 6, GSIS activator -12, PGC1a acetyl inh -3, ERAP1 HTS inh 0, CaV13 FRET inh -19 and DENV2 CPE rescue -5.
CCC(=O)Nc1ccc2c(c1)C(=O)N(C)C[C@H](OC)[C@H](C)CN(C(=O)c1ccccc1F)[C@H](C)CO2 was read as Ecoli rRNA inh -2, GSIS activator -2, PGC1a acetyl inh 7, ERAP1 HTS inh 3 and DENV2 CPE rescue -6.
`Cc1cc(C(=O)Nc2cccc3c2O[C@@H](CN(C)C(=O)Nc2cccc4ccccc24)[C@@H](C)CN([C@H](C)CO)C3=O)n(C)n1` gave Ecoli rRNA inh -7, GSIS activator 8, PGC1a acetyl inh -3, ERAP1 HTS inh 2 and DENV2 CPE rescue -5.
O=C(Nc1ccc(Cl)cn1)c1cc2c(s1)-c1ccccc1OC2 was read as Ecoli rRNA inh -22*, GSIS activator 21, PGC1a acetyl inh 4, CaV13 FRET inh -18, DENV2 CPE rescue 6, AID977621 -7.2 and AID977628 inconclusive.
Screening CC(C)NC(=O)N(C)C[C@H]1OCCCC[C@@H](C)Oc2ccc(NC(=O)Nc3cccc4ccccc34)cc2C(=O)N([C@@H](C)CO)C[C@H]1C returned Ecoli rRNA inh -31*, GSIS activator -7, PGC1a acetyl inh -5, ERAP1 HTS inh -3, DENV2 CPE rescue 13 and AID977628 inconclusive.
